According to PubChem BioAssay AID449728 (The Scripps Research Institute Molecular Screening Center, 2010):
Values joined by “and” are separate entries in the source; they are usually repeats but may differ in a detail not shown here. Equal entries are not always repeated. The campaign covered roughly 330,000 compounds. About 900 (0.27%) were called active.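 How the source made its calls: active means inhibition above the campaign's mean inhibition across all tested compounds plus 3 SD (cut at about 9.9% in these data); inactive means the rest.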 This excerpt belongs to a sample that is enriched for actives. The source holds several records for some structures; these can differ, active in one and inactive in another.

test: bacterial viability reduction in E. coli – absorbance, OD600, counter-screen for AddAB inhibitor project, primary screen (AID 449728);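 further: uninfected addAB+ strain grown without phage in ampicillin broth; 0% = DMSO wells and 100% = ciprofloxacin 0.95 µg/ml wells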; settings: E. coli V3065 growth, 18 h, at 11.9 µM, stronger effect = higher value

For `COc1cc(NS(=O)(=O)c2ccc(NC(=O)c3ccc([N+](=O)[O-])cc3)cc2)ncn1`, which inhibition is on record?
The inhibition was 1.53% (inactive).

With `Cc1c(C=O)c2ccccc2n1CC(=O)O` as the compound, how does the inhibition read?
Its inhibition is 2.1% (inactive).

Which inhibition does the source give for `COC(=O)c1c(NC(=O)COC(=O)[C@@H](NS(=O)(=O)c2ccccc2)C(C)C)sc2c1CCC2` here?
The inhibition was -2.57% (inactive).

With `CC(NS(=O)(=O)c1ccc(Cl)cc1)C(=O)Nc1ccc2c(c1)OCCO2` (stereo not drawn) as the compound, how does the inhibition read?
The inhibition was -2.14% (inactive).

For `O=C1c2ccccc2NC(c2ccc(-c3cccc(Cl)c3)o2)N1O` (stereo not drawn), which inhibition is on record?
The inhibition was 19.2% (active).

For `CN(C)CCCn1c(SCc2ccc(Cl)cc2)nnc1-c1ccncc1`, which inhibition is on record?
Its inhibition is -1.29% (inactive).

Which inhibition does the source give for `COc1ccc(OCc2nnc3n2N=C(c2ccccc2)C(CC(=O)O)S3)cc1` (stereo not drawn) here?
The inhibition was -0.43% (inactive).

Which inhibition does the source give for `CC[C@H](C)[C@@H](C(=O)N1CCNCC1)n1cc([C@@H](N)Cc2ccc(O)cc2)nn1` here?
The inhibition was -1.2% (inactive).

For `COc1ccc(/C=C/C(=O)c2cc(Br)ccc(=O)c2O)cc1`, which inhibition is on record?
The inhibition was 10.9% (active).

Which inhibition does the source give for `Oc1ccc(Br)cc1/C=N/Nc1ccccn1` here?
Its inhibition is 9.57% (inactive).

Which inhibition does the source give for `CN1CCN(c2cc3c(cc2F)c(=O)c(C(=O)O)cn3CCF)CC1` here?
Its inhibition is 100% (active).

For `Cc1cc(=O)oc2cc(OCC(=O)N3CCN(c4ccc(F)cc4)CC3)c(Cl)cc12`, which inhibition is on record?
Its inhibition is 1.94% (inactive).

Which inhibition does the source give for `O=C(NCC1CCCO1)C(C(=O)c1ccccc1)n1cc(Cl)ccc1=O` (stereo not drawn) here?
Its inhibition is 96.6% (active).

With `CC(=O)Oc1ccccc1C(=O)Nc1ncc([N+](=O)[O-])s1` as the compound, how does the inhibition read?
Its inhibition is 11.2% (active).

For `COc1ccc(CC(=O)Nc2c(C(N)=O)oc3ccccc23)cc1`, which inhibition is on record?
Its inhibition is -1.77% (inactive).

For `CC(=O)OCCOCn1cnn2c(=O)c(Br)c(C)nc12`, which inhibition is on record?
Its inhibition is -2.04% (inactive).

For `COc1ccc(C)cc1NC(=O)c1[nH]c(C)c(C(C)=O)c1C`, which inhibition is on record?
Its inhibition is -0.41% (inactive).

Which inhibition does the source give for `O=C(/C=C/c1ccc([N+](=O)[O-])o1)NNC(=O)c1ccc(F)cc1` here?
Its inhibition is 97.9% (active).

With `CCCC(=O)OCC(=O)Nc1cc(Cl)ccc1[N+](=O)[O-]` as the compound, how does the inhibition read?
Its inhibition is 0.59% (inactive).

For `Oc1c(Cl)cc(Cl)c(Cl)c1Cc1c(O)c(Cl)cc(Cl)c1Cl`, which inhibition is on record?
Its inhibition is 12.2% (active).

Which inhibition does the source give for `CCn1c(=O)cc(SCC(=O)NCc2ccc3c(c2)OCO3)c2ccccc21` here?
The inhibition was -0.5% (inactive).

Which inhibition does the source give for `CC(C)C(C(=O)NCc1ccco1)N(CC1CCCO1)C(=O)CNS(=O)(=O)c1ccc(F)cc1` (stereo not drawn) here?
Its inhibition is 0.85% (inactive).

For `C=CCn1c(=O)c(C(=O)NCc2ccc3c(c2)OCO3)c(O)c2ccccc21`, which inhibition is on record?
The inhibition was 13.5% (active).

With `O=C(Nc1cccc(O)c1)c1ccc(C(=O)c2ccccc2)o1` as the compound, how does the inhibition read?
Its inhibition is 0.43% (inactive).

With `O=C(O)CSc1nccc2ccccc12` as the compound, how does the inhibition read?
The inhibition was -0.18% (inactive).

With `CC1(C)CC2CC(C)(CN2c2ncnc3ccc(Br)cc23)C1` (stereo not drawn) as the compound, how does the inhibition read?
Its inhibition is -0.09% (inactive).

Which inhibition does the source give for `CC12C(=O)N(n3cnnc3)C(=O)C1C1C=CC2C1` (stereo not drawn) here?
The inhibition was 1.48% (inactive).

Which inhibition does the source give for `Cc1ccc(CSCC2Nc3ccc(C(=O)N4CCN(c5ccc(F)cc5)CC4)cc3NC2=O)cc1` (stereo not drawn) here?
The inhibition was -0.76% (inactive).

With `Cc1nnc(N/N=C/c2ccccn2)[nH]c1=O` as the compound, how does the inhibition read?
Its inhibition is 12.1% (active).

Which inhibition does the source give for `Cc1cccc(NC(=O)Cn2cc(C(=O)c3ccco3)c3ccccc32)c1` here?
Its inhibition is 16.6% (active).

Which inhibition does the source give for `CC(=O)NC(=S)Nc1ccc(NC(=S)NC(=O)c2ccc([N+](=O)[O-])cc2)cc1` here?
Its inhibition is -0.16% (inactive).

For `CCOc1ccccc1NC(=S)N1CCN(c2cccc(C)c2C)CC1`, which inhibition is on record?
Its inhibition is 0.08% (inactive).

With `O=C(Cc1c(F)cccc1Cl)Nc1ncc([N+](=O)[O-])s1` as the compound, how does the inhibition read?
The inhibition was 7.15% (inactive).

For `CO/N=C(\C(=O)N[C@@H]1C(=O)N2C(C(=O)O)=C(COC(C)=O)CS[C@H]12)c1csc(N)n1` (stereo in doubt), which inhibition is on record?
Its inhibition is 98.5% (active) and 97.8% (active) and -0.69% (inactive).

With `O=C(NC(=S)Nc1ncccn1)c1ccccc1Br` as the compound, how does the inhibition read?
Its inhibition is 0.5% (inactive).

With `COc1ccc(C(=O)NCC(=O)N/N=C/c2ccc([N+](=O)[O-])o2)cc1OC` as the compound, how does the inhibition read?
Its inhibition is 5.52% (inactive).

With `CC(=O)NN1C(=O)c2ccccc2NC1c1ccccc1` (stereo not drawn) as the compound, how does the inhibition read?
Its inhibition is 0.86% (inactive).

With `O=C(CCC(=O)NNc1nc2ccccc2c2nc(-c3ccccc3)nn12)NCCCN1CCCC1=O` as the compound, how does the inhibition read?
Its inhibition is -1.57% (inactive).

Which inhibition does the source give for `O=C(O)C(c1ccccc1)N1C(=O)/C(=C\c2ccc(-c3cccc(Cl)c3)o2)SC1=S` (stereo not drawn) here?
Its inhibition is -3.78% (inactive).

With `CN1C(=O)c2ccc(C(=O)Nc3ccc(Br)cn3)cc2C1=O` as the compound, how does the inhibition read?
The inhibition was -2.73% (inactive).

With `COC(=O)N/N=C/c1cn(CCCOc2ccc(C)cc2)c2ccccc12` as the compound, how does the inhibition read?
Its inhibition is -2.32% (inactive).

For `CCOc1ccc(OCCSc2nc3ccccc3n2CC(=O)O)cc1`, which inhibition is on record?
Its inhibition is -0.94% (inactive).

For `CCCCOc1ccc(CSC(=N)N)cc1[N+](=O)[O-]`, which inhibition is on record?
Its inhibition is 10.1% (active).

With `CCCCCC1CC(COc2ccccc2)OC1=O` (stereo not drawn) as the compound, how does the inhibition read?
The inhibition was -0.64% (inactive).

With `COc1ccc(NC(=O)c2ccccc2[N+](=O)[O-])cc1OC` as the compound, how does the inhibition read?
Its inhibition is -1.73% (inactive).

Which inhibition does the source give for `CCOCCCn1c(NN)nc2ccccc2c1=O` here?
Its inhibition is 2.87% (inactive).

For `CN(Cc1ccco1)S(=O)(=O)c1nnc(NC(=O)c2ccccc2)s1`, which inhibition is on record?
Its inhibition is 0% (inactive).

Which inhibition does the source give for `COc1cc(Cl)c(C)cc1NC(=O)COC(=O)c1cc(SC)ccc1Cl` here?
Its inhibition is -0.93% (inactive).

With `CC(C)(C)NC(=O)COC(=O)c1cc(Br)ccc1Cl` as the compound, how does the inhibition read?
The inhibition was -0.09% (inactive).

For `CC(C)(C)N(Cc1ccccc1)C(=O)c1ccncc1`, which inhibition is on record?
Its inhibition is -2.63% (inactive).

For `COc1ccc(S(=O)(=O)N2CCOCC2)cc1NC(=O)CSc1ncnc2ccccc12`, which inhibition is on record?
The inhibition was -2.21% (inactive).

Which inhibition does the source give for `Cc1occc1C(=O)NC1CCCN(Cc2ccc(CC(C)C)cc2)C1` (stereo not drawn) here?
The inhibition was -0.68% (inactive).

With `CCOC(=O)c1ccc(NC(=O)CSc2nnc(COc3ccccc3OC)n2C)cc1` as the compound, how does the inhibition read?
Its inhibition is 2.63% (inactive).

With `CC1CCCC(NC(=O)c2cc(S(=O)(=O)N3CCCCC3)ccc2Cl)C1C` (stereo not drawn) as the compound, how does the inhibition read?
The inhibition was -1.24% (inactive).

For `C[N+]1(CCNC(=O)/C=N/O)CCCCC1`, which inhibition is on record?
The inhibition was -1.11% (inactive).

For `O=C1c2ccccc2C(=O)C1c1ccccc1F`, which inhibition is on record?
Its inhibition is 1.08% (inactive).

For `CCCCCCCCCCCC(=O)O`, which inhibition is on record?
Its inhibition is -2.17% (inactive).

With `Cc1ccc(C)c(OCCC(=O)OCC(=O)NC(=O)NCc2ccccc2)c1` as the compound, how does the inhibition read?
The inhibition was 0.73% (inactive).
